The values below come from PubChem BioAssay AID904 (National Center for Advancing Translational Sciences (NCATS), 2007).

Molecules are shown by their SMILES. Screen size: about 55,000 compounds; about 530 (0.96%) were called active. Roughly 7% stayed inconclusive and do not appear here. Shown is part of a subset that was picked to be rich in actives. Where a call stands in place of a potency, no number is given. Values without a mark were called inactive. The call rests on the fitted dose curve; in most records, active means well fitted cell-killing curve with a large enough effect; inconclusive means small, poorly fitted or top-dose-only effect; inactive means no such curve, though single readings can be large or run the other way.
Potency means the concentration at half of the fitted maximal effect.

A short description of this assay: qHTS Screen for Compounds that Selectively Target Cancer Cells with p53 Mutations: Cytotoxicity of p53 Null Cells at the Nonpermissive Temperature. Further: nearly all actives have a fitted effect of over 50% in size. Particulars: H1299 p53-null (neo) cells, 39C, ATPlite viability, 24 h; series mostly up to 46.1 µM. An excerpt:
NIH Chemical Genomics Center [NCGC] NIH Molecular Libraries Screening Centers Network [MLSCN] MLSCN Grant: 1 X01 MH079844-01 Assay Submitter (PI): Dr. SUN, YI, University of Michigan NCGC Assay Overview: Synthetic Lethal Screen for Compounds to Kill Cancer Cells with p53 Mutation. Tumor suppressor gene p53 serves as a major cellular barrier against tumorigenesis. […] The goal of this screening is to identify small molecule probes that selectively kill cancer cells with mutations in p53. This screening was carried out using two lines of H1299 lung cancer cells. The H1299-p53 A138V line express a temperature sensitive p53 mutant (p53ts) in which the mutant p53 protein (A138V) is in the mutant confirmation when grown at 39C (the nonpermissive temperature) and in the wild type conformation when grown at 32C (the permissive temperature). A H1299-neo line (p53 null) grown at both 39C and 32C were used as counter-screens to filter out false positive associated with temperature shifting. The small molecular compounds that selectively target mutant p53-containing cancer cells were selected as candidate probes for further study. A cytotoxicity assay based on the measurement of ATP contents in cells was used in this screen. Concentration-responses of all the compounds in the library collection were determined in qHTS using the cell lines and temperature conditions as above.
NCGC Assay Protocol Summary: Both the H1299-p53A138V and H1299-neo cell lines were provided by Dr.Yi Sun, a PI at the University Michigan. The cells were maintained and cultured at 37C. The resuspended frozen cells were used to plate the cells in the 1536-well assay plates at a density of 600 cells per well in 5 ul medium. The assay plates with the cells were incubated at 37C for 16 to 30 hours before the experiments. The library compounds in DMSO solution were added to the cells in assay plates and incubated 24 hours at 39C (for mutant p53 conformation) or 32C (for normal p53 conformation as control). An ATP_lite assay kit (PerkinElmer) was used to determine the cell viability. Tomaxifen (100uM) was used as the positive control for cell killing. Data were normalized to the controls for basal activity (DMSO only) and 100% killing (100uM tamoxifen). AC50 values were determined from concentration-response data modeled with the standard Hill equation. P53 assay protocol: 1. Reagent; 5 uL H1299-p53A138V or H1299-neo cell cells/well 2. Time; overnight; 37C incubation 3. Compounds; 23 nL; 5.9 nM to 46 uM 4. Controls; 23 nL; Tamoxifen 100 uM 5. Time; 24 hr; 39C incubation 6. Reagent; 3 uL; ATP_Lite reagent 7. Time; 20 min; Room Temperature 8. Detection; Luminescence; Viewlux plate reader Keywords: p53, synthetic lethal, cancer, cell viability, cytotoxicity, H1299 cell line, luminescence, MLSMR, MLSCN, NIH Roadmap, qHTS, NCGC
For orientation: In qHTS, concentration-response curves come from the screen itself.
On to `CCOC(=O)c1nc(Nc2ccc(C(=O)OC)cc2)c2ccccc2n1`, for which the Potency entry was “inactive”.

As to `CCOc1ccc(CNC(=O)C2CCN(c3nnc(-n4cccc4CNc4ccc(C)cc4)s3)CC2)cc1OC`, the Potency entry was “inactive”.

For `Cc1c(NC(=O)c2cc(-c3ccc(Br)cc3)on2)c(=O)n(-c2ccccc2)n1C`, the Potency entry was “inactive”.

As to `CC(=O)Nc1ccc(S(=O)(=O)N2CCN(c3ccc([N+](=O)[O-])c(NCCN4CCOCC4)c3)CC2)cc1`, the Potency entry is “inactive”.

For the compound `COCCN(Cc1ccco1)C(=O)Cn1ncc2c([nH]c3ccccc32)c1=O`, the Potency entry was “inactive”.

On to `O=C(NC1CCCCC1)c1ccc(Cn2c(SCc3ccccc3)nc3cccnc32)cc1`, for which the Potency entry was “inactive”.

Regarding `Cc1ccc(NC(=O)c2sc3nc(N)c(C#N)cc3c2N)cc1`, the activity, negative = cell killing was 9.07% [at 1.84 µM].

Turning to `Cc1ccc(CN(C(=O)COc2ccc(Cl)cc2C)C2CCS(=O)(=O)C2)o1` (configuration not stated), the Potency result is “inactive”.

On to `O=C(O)c1ccc(CSc2nc3cccnc3n2Cc2cccc(F)c2)cc1`, for which the Potency result is “inactive”.

Consider `CCOc1ccc(-c2nonc2NC(=O)c2oc3ccc(CC)cc3c2C)cc1`, for which the Potency result was “inactive”.

Turning to `COc1ccc(CNC(=O)c2ccc3c(O)c(S(=O)(=O)c4ccccc4)c(=O)[nH]c3c2)cc1`, the Potency entry is “inactive”.

For `CCOc1ccc(N(Cc2ccccc2)C(=O)c2nc(SCC)ncc2Cl)cc1`, the Potency entry was “inactive”.

In the case of `Cc1cc(C)c(/C=C/c2onc(C)c2S(=O)(=O)N2CCC(C(=O)Nc3ccc(Cl)cc3C)CC2)c(C)c1`, the Potency result was “inactive”.

As to `N#Cc1c(-c2ccc(F)cc2)cc(C2CC2)nc1SCC(=O)c1cccs1`, the activity, negative = cell killing was -5.05% [at 1.84 µM].

With `COc1ccc(OC)c(-c2nc(C(N)=O)c3c(n2)n(-c2ccc4c(c2)OCO4)c(=O)n3C)c1`, the Potency entry was “inactive”.

For `O=C(Nc1ccc2c(c1)OCO2)c1cc(-c2cccc(Cl)c2)on1`, the Potency entry was “inactive”.

With `Cc1ccc(S(=O)(=O)N2CCN(CC(=O)N/N=C/c3cc([N+](=O)[O-])ccc3Cl)CC2)cc1`, the Potency entry was “inactive”.

Turning to `Cc1cccc(-n2c(=O)c3c(c4cc(C)ccc4n3C)n(CC(=O)Nc3ccccc3Cl)c2=O)c1`, the Potency result was “inactive”.

In the case of `CCc1nnc(SCC(=O)Nc2cc(OC)ccc2OC)nc1CC`, the Potency entry was “inactive”.

`Cc1[nH]c2ccccc2c1/C=N/NC(=O)CNC(=O)c1ccc2c(c1)OCO2`: the activity, negative = cell killing is 2.07% [at 1.84 µM].

`Cc1nc2sc(C)c(C)n2c(=O)c1S(=O)(=O)NCCc1ccc(Cl)cc1`: the Potency result is “inactive”.

As to `CNc1ccc(NC(C)=O)cc1[N+](=O)[O-]`, the activity, negative = cell killing is -11.3% [at 1.84 µM].

Consider `C=CCn1c(SCC(N)=O)nnc1-c1cc2c(s1)CCC(CC)C2` (configuration not stated), for which the Potency result is “inactive”.

With `CCOc1ccc(NC(=O)CN2CCN(CC(=O)Nc3ccc(OC)cc3)CC2)cc1`, the Potency entry is “inactive”.

For the compound `COc1ccc(OC)c(NC(=O)CSC2=Nc3ccccc3C3=NC(CC(=O)NCCc4ccccc4)C(=O)N23)c1` (configuration not stated), the Potency entry is “inactive”.

As for `Cc1ccc(S(=O)(=O)c2cn(Cc3ccccc3)c3cc(N4CCCC4)c(F)cc3c2=O)c(C)c1`, the Potency result is “inactive”.

With `CC(C)S(=O)(=O)c1oc(-c2ccc(F)cc2)nc1S(=O)(=O)c1ccc(F)cc1`, the Potency was 12.6 µM (active).

In the case of `COc1cc(C(=O)N2CCN(c3ccc(Nc4ccc(C)cc4)nn3)CC2)cc(OC)c1OC`, the Potency entry was “inactive”.

Turning to `CCC(CC)c1nn2cc(-c3ccccc3)nc2s1`, the Potency was 7.94 µM (active).

For `Cc1ccc(C(=O)Nc2ccc3[nH]c(=O)c(=O)[nH]c3c2)cc1`, the Potency entry is “inactive”.

For `Cc1ccn2c(Nc3ccc4c(c3)OCCO4)c(-c3ccc(C)s3)nc2c1`, the Potency was 10 µM (active).

As for `O=C(CNS(=O)(=O)c1cccs1)N1CCN(c2ccccc2Cl)CC1`, the Potency result was “inactive”.

For `Cc1ccc(-c2nnc(Nc3cccc(Br)c3)c3ccccc23)cc1S(=O)(=O)NCC1CCCO1` (configuration not stated), the Potency result is “inactive”.

Regarding `Cc1c(NC(=O)C(C)(C)C)cccc1-c1nc2ccccc2s1`, the Potency was 15.8 µM (active).

Regarding `CCOc1ccc(N(Cc2ccccc2)C(=O)c2nc(S(C)(=O)=O)ncc2Cl)cc1`, the Potency was 10 µM (active).

Take `CCC(C(=O)Nc1cccc(-c2nc3cccnc3s2)c1C)c1ccccc1` (configuration not stated): the Potency entry was “inactive”.

For the compound `Cc1ccc(C)c(N2CCN(CCCNC(=O)Nc3ccc(Cl)cc3)CC2)c1`, the Potency was 5.01 µM (active).

As to `COc1cccc(Nc2nc3ccccc3c3nncn23)c1`, the Potency entry was “inactive”.

Regarding `O=C(COC(=O)c1cc2c(s1)CCCC2)NCc1ccccc1Cl`, the Potency entry was “inactive”.

As to `O=c1n(Cc2cccc(C(F)(F)F)c2)c2ccccc2c2nc(-c3ccccc3)nn12`, the Potency result is “inactive”.

In the case of `Cc1c(NC(=O)Cc2ccccc2)cccc1-c1nc2cccnc2s1`, the Potency result is “inactive”.

In the case of `Cc1cccc(NC(=O)CSc2ncc(-c3ccccc3)[nH]2)c1C`, the Potency entry is “inactive”.

With `COc1ccc(Cl)cc1NC(=O)CNc1ccccc1F`, the activity, negative = cell killing is 28.8% [at 1.84 µM].

`Cc1ccccc1-c1nc2scc(CCNC(=O)C(=O)Nc3ccc(F)cc3F)n2n1`: the Potency entry was “inactive”.

With `CCCCOC(=O)/C(C#N)=C/c1ccc(-c2cccc(C(F)(F)F)c2)o1`, the Potency result was “inactive”.

Regarding `CCOc1ccc(NC(=O)CN(Cc2ccccc2)S(=O)(=O)c2ccc(Cl)cc2)cc1`, the Potency entry is “inactive”.

For `Cc1ccc(Nc2c(-c3ccc(C)cc3)nc3cnccn23)cc1`, the Potency entry is “inactive”.
